Source: PubChem
Only some compounds are listed: those with a hit (about 2.1% of all), similar ones and a draw of the others.
STK33 kin inh = human STK33 kinase inhibition. Q9BYT3. ADP-Glo luminescence, MBP substrate. inhibition, % at 12.5 µM. 0.44% of 27,000 active; in the data active = inhibition above about 20%
ID4 binder = binders of human ID4 protein; small molecule microarray, Flag-ID4 binding, fluorescence F/B; P47928; 1.2% of 31,000 active; calls only; call rule not given here;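 also: a binder raises fluorescence above local background on the spot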
Target sequence (P47928 whole entry, looked up): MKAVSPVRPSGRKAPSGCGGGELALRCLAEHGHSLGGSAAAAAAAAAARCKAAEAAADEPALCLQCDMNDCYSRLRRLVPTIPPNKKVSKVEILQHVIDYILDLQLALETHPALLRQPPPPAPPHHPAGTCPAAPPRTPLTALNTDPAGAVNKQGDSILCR
mut p53 react = restores mutant p53 pathway signaling in SW480 cells. SW480 PUMA-promoter luciferase, p53 mutant reactivation. activation, % at 9.98 µM. 1.5% of 28,000 active. AID 624151; in the data active = activation above about 52%
Active calls of the source: *; i = inactive; x = no result shown; + = active, no number.

SMILES	STK33 kin inh	ID4 binder	mut p53 react
CC(C)(C)NCC(O)c1cc(Cl)c(N)c(Cl)c1 (stereo not drawn)	0	x	x
C/C=C1/C[N+]2(C)CCC34C(=C(C=O)[C@H]1C[C@@H]32)Nc1ccccc14 (stereo partly drawn)	-12	x	-3
N#CC(C#N)=Cc1ccc(O)c(O)c1	0	i	16
CC(=O)O[C@H]1CC[C@@]2(C)C(=CC[C@@H]3[C@@H]2CC[C@]2(C)C(=O)CC[C@@H]32)C1	0	i	9
c1ccc2c(c1)cc1ccc3cccc4ccc2c1c34	4	i	6
CCC1(CC)C(=O)C=CNC1=O	-6	i	x
COc1ccc2c(c1)/C(=C/c1cnc[nH]1)C(=O)N2	79*	i	x
COC(=O)[C@@]1(O)C[C@@H]2O[C@@]1(C)n1c3ccccc3c3c4c(c5c6ccccc6n2c5c31)C(=O)NC4	108*	x	x
N#C/C(=C\c1ccc(O)cc1)C(=O)O	27*	x	x
O=C1c2ccccc2-c2cccc3cccc1c23	76*	i	x
CCN1C[C@]2(C)CC[C@H](O)[C@@]34C2[C@H](OC)C([C@@H]13)[C@@]1(O)C[C@H](OC)[C@H]2C[C@@H]4[C@@H]1[C@H]2O	-2	i	-13
COc1cccc(CNCCc2c[nH]c3ccccc23)c1O	0	i	-17
Cn1cc(C(=O)C(=O)N[C@H]2CN3CCC2CC3)c2ccccc21	0	i	8
COc1cc(OC)c(OC)cc1CNC(C)C(O)c1ccccc1 (stereo not drawn)	8	i	1
O=[N+]([O-])c1c(NCCO)ccc2nonc12	6	i	8
CC(C)(O)[C@H]1O[C@H]2CC[C@@]3(C)[C@@](O)(CC[C@H]4Cc5c([nH]c6ccccc56)[C@@]43C)C2=CC1=O	-9	i	22
COC1=CC(=O)OC(/C=C/c2ccccc2)C1 (stereo not drawn)	2	i	90*
N#C[C@@H](OC1OC(COC2OCC(O)C(O)C2O)C(O)C(O)C1O)c1ccccc1 (stereo partly drawn)	-2	i	0
Cc1cc(O)cc2oc(=O)c3c(O)cc(O)cc3c12	74*	i	7
O=C(N[C@H]1CN2CCC1CC2)c1ccc(Cl)cc1	x	+	12
C=CCC1(C(C)CCC)C(=O)NC(=S)NC1=O (stereo not drawn)	1	i	2
